Data on eleven molecules can be found in PubChem BioAssay (NCI).

Several values for one entry are separate records, joined by “and”; a condition that tells them apart may be missing. Equal entries are not always repeated. About 83,000 compounds went through this panel and 20% of them were active in at least one assay; those are over-represented in the sample as a whole.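 Activity criterion: percent growth below 10, measured after cells in 96-well plates were exposed to a single compound concentration for 48 hours.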 A number with no mark means an inactive call. Activity calls are given as the source filed them.

For this test, the system named is HL-60(TB) leukemia. As to the kind of experiment: NCI-60 one-dose screen, 48 h (100 = growth as untreated, 0 = no growth, -100 = all killed). Particulars: 10 µM unless noted.
As to `CC(C)NCC(O)c1ccc(O)c(O)c1` (stereo unspecified), the growth was 85.3% and 82.1% and 95.3%. In the case of `CCS(=O)(=O)CCCl`, the growth is 99.8%. As for `O=C(CSc1nc2ccc([N+](=O)[O-])cc2[nH]1)Nc1ccc(F)c(Cl)c1`, the growth was 10.7%. Consider `NS(=O)(=O)c1ccc(-n2nc(-c3ccc(Br)cc3)ccc2=O)cc1`, for which the growth is 88.5% [100 µM].

Take `O=C1Nc2ccccc2/C1=C\c1nc(C2CCN(S(=O)(=O)c3ccc(F)cc3)CC2)n2ccccc12`: the growth was 92.3%. `CN(C)c1ccc(/C=C\C(=O)c2ccccc2)cc1`: the growth was 76.6% and 81.7% and 75.5%. As for `COc1ccc(-c2csc(NC(=O)CSc3nc(-c4ccccc4)cc(=O)[nH]3)n2)cc1`, the growth was 52.4%.

On to `COc1cc2c(cc1OCCCCC(=O)Nc1ccc(-c3nc4ccccc4s3)cc1)N=C[C@@H]1CCCN1C2=O`, for which the growth was -47.2% (active). As to `COc1cccc(NC(=O)c2cccc(-c3cc(=O)c4c(OC)c(OC)c(OC)cc4o3)c2)c1`, the growth is 68.7%. Turning to `COc1ccc(C2=NN(C(=O)c3cc(OC)c(OC)c(OC)c3)C(c3ccc(Cl)cc3)C2)cc1OC` (stereo unspecified), the growth was -54% (active). `CC(=O)NCC(=O)c1ccc([N+](=O)[O-])cc1`: the growth is 103%.
